An excerpt weighted towards active compounds, which were near 0.85% of everything screened.
GAA spleen mod – qHTS Assay for Inhibitors and Activators of Human alpha-Glucosidase From Spleen Homogenate; Potency, µM (top dose mostly 79.9 µM), without a hit: top-dose activity change, negative = inhibition, most hits filed as inhibitors; human spleen homogenate, 4-MU-alpha-glucoside fluorescence; AID 2112, 2009; hit rate 0.006% among 240,000;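 also: potency is read from the fitted curve at half-maximal effect; 0% = enzyme with vehicle and -100% = no enzyme basal signal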
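Human spleen homogenate (1 ug) with 4-methylumbelliferyl-alpha-D-glucopyranoside (1 mM final) in 50 mM citrate/phosphate pH 5.0, 0.01% Tween-20; 40 min at 37 C. Stopped at pH 10; 4-MU fluorescence Ex 365/Em 440 nm; AC50 by Hill fit.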
B2AR arrestin – qHTS assay of beta-arrestin-biased ligands of beta2-adrenergic receptor; beta-arrestin recruitment to beta2AR, cell-based reporter; Potency, µM (doses to about 46.1 µM), for inactives: top-dose activation, hits mostly activators; hit rate 0.02% among 330,000;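 also: potency is read from the fitted curve at half-maximal effect; 0% = DMSO controls and full agonism = EC100 isoproterenol or metaproterenol; nearly all actives have a fitted effect of over 65% in size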
Target sequence (P07550 whole entry, looked up): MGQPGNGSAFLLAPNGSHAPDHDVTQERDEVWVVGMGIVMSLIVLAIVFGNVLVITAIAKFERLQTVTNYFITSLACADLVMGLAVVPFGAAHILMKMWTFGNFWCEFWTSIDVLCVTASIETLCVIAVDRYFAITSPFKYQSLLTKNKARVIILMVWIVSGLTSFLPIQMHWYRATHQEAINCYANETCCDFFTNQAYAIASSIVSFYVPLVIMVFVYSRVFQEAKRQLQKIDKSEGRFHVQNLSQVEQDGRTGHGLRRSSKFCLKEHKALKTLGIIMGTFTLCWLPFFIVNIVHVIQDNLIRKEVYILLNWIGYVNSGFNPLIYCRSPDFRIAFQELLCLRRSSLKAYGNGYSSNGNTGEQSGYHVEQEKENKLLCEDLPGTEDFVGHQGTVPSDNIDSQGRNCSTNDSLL
GAA inhib – qHTS Assay for Inhibitors of Human alpha-Glucosidase as a Potential Chaperone Treatment of Pompe Disease. purified human GAA, 4-MU-alpha-glucoside fluorescence. Lysosomal alpha-glucosidase (Homo sapiens), P10253. Potency, µM (titrated, usually from 76.9 µM), without a hit: top-dose activity change, negative = inhibition, usual class: inhibitors. hit rate 0.005% among 200,000. AID 1466, 2008;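 also: potency is read from the fitted curve at half-maximal effect; plate controls were uninhibited enzyme wells for no effect and no-enzyme background for full effect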
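Human alpha-glucosidase, 4 nM, pre-mixed with test compounds before 400 uM 4-methylumbelliferyl substrate; 20 min room temperature at pH 5.0. Fluorescence read after pH 10 stop; AC50 values from Hill-equation fits.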
GAA glycogen mod – qHTS Assay for Inhibitors and Activators of Human alpha-Glucosidase Cleavage of Glycogen. Potency, µM (doses to about 76.4 µM), without a hit: at the highest dose activity change, negative = inhibition, most hits filed as inhibitors. recombinant GAA, glycogen substrate, Amplex Red glucose oxidase fluorescence. hit rate 0.38% among 300,000;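 also: potency is read from the fitted curve at half-maximal effect; 0% = full enzyme reaction and -100% = no-enzyme basal signal; the screen sought inhibitors and activators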
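Recombinant enzyme (4 nM final) with compounds titrated up to 77 uM and bovine liver glycogen (30 ug) in citrate pH 5.0, 0.01% Tween-20, 37 C 40 min. Released glucose detected by Amplex Red/glucose oxidase (Ex 573/Em 610); AC50 from Hill fits.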
Coupling enz – qHTS Assay for Inhibitors of Fructose-1,6-bisphosphate Aldolase from Giardia Lamblia: Coupling assay counterscreen; coupling enzyme system counterscreen, AmpLite Red fluorescence; activity change, negative = inhibition, % at 58.2 µM, hits read low; hit rate 0.67% among 290,000; AID 2472, 2010; in the data active = activity change below about -30%
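Final compound at 57.5 uM, incubated 10 min at RT with coupling enzyme reagent (glyceraldehyde-3-phosphate), then 20 min with substrate and AmpLite Red detection. Fluorescence read at 525/598 nm; tests interference with the coupling assay, not aldolase inhibition.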
* = called active by the depositor; ? = inconclusive; / = no result shown; [ ] = dose if it differs, or a comment. Unless noted, calls follow the shape of the dose curve; as a rule, active = well fitted curve in the direction sought with a large enough effect; inconclusive = small, poorly fitted or top-dose-only effect, or another doubt; inactive = no such curve, though single readings can be large; an effect the other way counts as inactive or inconclusive. Unless noted, % is scaled to controls: 0 for no effect and ±100 for the full control effect.

SMILES	GAA spleen mod	B2AR arrestin	GAA inhib	GAA glycogen mod	Coupling enz
Cc1ccc(C(=O)c2coc3c2C(=O)C(=O)c2ccccc2-3)cc1	-5.8%	-0.3%	-3.5%	3.7%	-78.9*
c1ccc2c(c1)Nc1ccncc1S2	2.2%	-0.3%	/	17.6µM*	-3.2
COc1cc(=O)n(C)c2cc(N(C)C)ccc12	22.0%	0.2%	?	-3.7%	-31.2*
CC1=Nc2ccccc2N=C(N)C1c1ccccc1 (configuration not stated)	5.5%	4.8%	3.2%	15.8µM*	0.1
NC(=NCCc1c[nH]c2ccccc12)NS(=O)(=O)c1ccc(F)cc1	3.0%	-0.5%	-3.4%	-7.7%	-1.9
COC(=O)c1cc(=O)c(O)c2c(O)c(O)ccc2c1	0.8%	/	/	/	-30.6*
CC1=C(/C=C/C(=C/C=C/C(C)=C/C(=O)O)c2ccc(C)cc2)C(C)(C)CCC1	-15.4%	/	/	/	0.5
CCCNC(C)C(=O)Nc1ccccc1C (configuration not stated)	10.1%	3.16µM*	?	6.9%	1.6
C=CC1=C2C=C(C3CC3)N(Cc3ccccc3)C=C2C(=O)C(C)(OC(=O)c2ccco2)C1=O (configuration not stated)	3.7%[17.4 µM]	/	/	/	-35.9*
O=C(N/N=C/C1CCCCC1)c1ccccn1	4.5%	-0.1%	-3.9%	?	2.9
CC(=O)Nc1ccn(C2OC(C(COC(C)=O)NC(=O)C(CCCCNC(=O)OCc3ccccc3)NC(=O)OC(C)(C)C)C(OC(C)=O)C2OC(C)=O)c(=O)n1 (configuration not stated)	-0.5%	/	/	/	-4.9
CCCCn1c(SCC(=O)NCc2ccco2)nc2ccc(N3CCOCC3)cc2c1=O	0.7%	-0.2%	1.1%	-9.5%	-40.1*
COc1ccc(C(=O)NNC(=S)NC(=O)C(C)(C)C)cc1	-5.3%	-0.6%	1.3%	7.94µM*	-10.4
O=S(=O)(Nc1ccccc1O)c1ccc(Cl)nc1	-2.7%	3.5%	/	20µM*	-3.5
Cc1c(C(=O)NCc2ccccc2Cl)sc2nc3n(c(=O)c12)CCCCC3	/	/	/	27.1%[76.3 µM]	/
COc1ccc(NC(=O)N2CCc3nc(-c4ccccc4)c4c(c3C2)CO[C@@H](C)C4)cc1	1.5%[17.4 µM]	/	/	/	0.8
Cc1ccc(S(=O)(=O)NNC(=O)C(=O)NNc2ccccn2)cc1	-7.7%	-0.5%	0.4%	3.52µM*	0.3
O=[N+]([O-])c1ccccc1-c1ccc(C(=S)N2CCCC2)o1	3.2%	-0.4%	-12.4%	?	-42.5*
COCCNC(=O)CC(=O)N/N=C/c1ccc(C(=O)OC)cc1	-1.7%	0.1%	?	1.8%	3.2
CC(=O)c1coc2c1cc(O)c1ccccc12	8.8%	0.1%	-2.3%	5.9%	-33.4*
COc1ccc(-c2nc3cnc(N4CCNCC4)nc3n(-c3ccccc3)c2=O)cc1	-11.4%	/	/	/	0.1
Cc1ccc(C)c(S(=O)(=O)/N=C2\C=C(NS(=O)(=O)c3ccccc3)C(=O)c3ccccc32)c1	/	-0.4%	/	-5.4%	-50.2*
O=c1cc(-c2ccccc2Cl)oc2cc(O)cc(O)c12	-15.3%	-0.4%	-10.1%	6.5%	4.7
Cc1cc(C)c(C#N)c(N2CCN(Cc3ccccc3)CC2)n1	-1.3%	-0.4%	-6.6%	1.6%	0.4
COC(=O)c1nnc(C(=O)N(C)Cc2ccccc2)c2[nH]c3ccccc3c12	-8.8%	/	/	/	-6.8
SMILES	GAA spleen mod	B2AR arrestin	GAA inhib	GAA glycogen mod	Coupling enz
CCC1CCCCN1C(=O)CCS(=O)(=O)c1cc2c(cc1C)NC(=O)CO2 (configuration not stated)	/	/	/	-6.7%[76.3 µM]	/
COCc1cc(C)nc(SCC(=O)c2ccc(O)c(O)c2)c1C#N	-6.3%	-0.1%	-9.5%	14.1µM*	-0.6
Cc1cc(C(=O)OCC(=O)c2cccs2)ccc1[N+](=O)[O-]	/	0.0%	/	/	/
COc1cc(/C=N/NC(=O)c2ccncc2)c([N+](=O)[O-])cc1OC	/	-0.2%	/	5.2%	5.5
Cc1c(CCO)c(=O)n(-c2ccccc2)n1S(=O)(=O)c1c(Cl)cc(Cl)cc1Cl	-2.9%	-0.1%	-6.5%	-13.1%	-39.4*
c1ccc(-c2nc3nonc3nc2-c2ccccc2)cc1	-7.9%	-0.3%	-4.5%	-9.4%	-36.6*
CNC(=O)C1C(=S)NC(N)=C(C#N)C1c1ccccc1 (configuration not stated)	1.6%	0.2%	0.6%	22.2µM*	0.9
COC(=O)[C@@]1(Cc2ccccc2)[C@H]2c3cc(C(=O)N(C)C)n(Cc4ccccn4)c3C[C@H]2CN1C(=O)c1ccccc1	2.2%	/	/	/	1.7
CC1=[N+](C)c2c(ccc3cccnc23)C1(C)C	0.2%	0.3%	8.0%	-20.1%	-57.8*
O=C(Cc1ccccc1)Nc1ccc2c(c1)OC1(CCCC1)O2	/	0.2%	/	/	/
CCOC(=O)c1nn(-c2ccc(F)cc2)c(=O)c2c(N)scc12	1.1%	-0.2%	?	4.3%	12.4
Cc1cccc(NC(=O)CN(C)S(=O)(=O)c2ccc3c(c2)CCC(=O)N3)c1C	/	/	/	7.9%[76.3 µM]	/
Cc1cccc2sc(NNC(=O)C3=COCCO3)nc12	-0.1%	-0.3%	3.9%	?	1.0
Cc1ccc(NC(=O)CCCn2c3ccccc3c(=O)c3cc(C)ccc32)c(Br)c1	/	/	/	13.6%[76.3 µM]	/
C/C(CC(=O)N1CCCC1)=N\NC(=O)c1cc2ccccc2cc1O	-4.3%	3.1%	/	?	-64.7*
CC(C)NC1=C(Cl)C(=O)c2ccccc2C1=O	0.9%	-0.3%	3.1%	-7.3%	-42.4*
CCN(CC)Cc1cc(O)c(CN(CC)CC)cc1O	-0.5%	0.2%	1.9%	13.1%	-33.3*
Cc1oc2c(c1C(=O)c1ccc(Cl)cc1)C(=O)C(=O)c1ccccc1-2	-8.0%	0.1%	-3.3%	-1.6%	-79.4*
O=C1Cc2cc(S(=O)(=O)N3CCN(c4ccc([N+](=O)[O-])cc4)CC3)ccc2N1	/	/	/	8.23µM*	/
Oc1ccccc1OCc1nc2ccccc2s1	0.1%	0.2%	-8.8%	-29.7%	-5.8
Cc1ccc2oc(C(=O)Nc3ccc(S(=O)(=O)N4CCCCC4C)cc3)cc(=O)c2c1 (configuration not stated)	/	/	/	7.08µM*	/
COc1ccc(NCc2ccc(OC)c(Cn3ccnc3)c2)c(OC)c1	/	0.1%	/	7.03µM*	-4.2
COc1ccc(NC(=O)C2=NN(C3CCS(=O)(=O)C3)C(=O)CC2)cn1 (configuration not stated)	-1.2%	0.0%	4.8%	-15.6%	-42.1*
C=C1CCC2C(C)(CO)C(O)CCC2(C)C1C/C=C1\C(=O)OCC1O (configuration not stated)	-2.1%	/	/	/	6.5

Screening data deposited in PubChem by National Center for Advancing Translational Sciences (NCATS).
